Data on 40 compounds can be found in PubChem BioAssay (EPA / NIEHS).

Calls of active or inactive are those of the source. How the source made its calls: active means hit-call score of the fitted dose curve at least 0.9, where 1 is the maximum; inactive means score below 0.9.

A short description of the assay: BSK_LPS_PGE2: BioMAP Diversity Plus: LPS Assay for Prostaglandin E2 (PGE2) Biomarker Activity (AID 2283082). The settings on record: primary human HUVEC with PBMC; actives raise or lower the signal. Here is the method:
BSK_LPS is a cell-based, multiplexed-readout assay that uses umbilical vein endothelium and peripheral blood mononuclear cells, a human vascular primary cell co-culture, with measurements taken at 24 hours after chemical dosing in a 96-well plate.BSK_LPS_PGE2 is an assay component measured in the BSK_LPS assay. It measures PGE2 antibody related to regulation of gene expression using ELISA technology.Data from the assay component BSK_LPS_PGE2 was analyzed into 1 assay endpoint. This assay endpoint, BSK_LPS_PGE2, was analyzed with bidirectional fitting relative to DMSO as the negative control and baseline of activity. Using a type of binding reporter, gain or loss-of-signal activity can be used to understand changes in the signaling as they relate to the gene PTGER2. Furthermore, this assay endpoint can be referred to as a primary readout, because this assay has produced multiple assay endpoints where this one serves a signaling function. To generalize the intended target to other relatable targets, this assay endpoint is annotated to the gpcr intended target family, where the subfamily is rhodopsin-like receptor.
The levels of cell surface (or secreted, indicated by the prefix "s") biomarker endpoints were measured by ELISA. Overt cytotoxicity to cells in confluent adherent cultures (all systems other than the BT system) was assessed by measuring total protein levels using sulforhodamine B (SRB) staining in parallel cultures at the time of biomarker measurements, indicated as SRB endpoints. For proliferation assays for adherent cell types, individual cell types are cultured at sub-confluence and relative cell numbers quantified by SRB staining at time points optimized for each system (48 h: 3C and CASM3C systems; 72 h: BT and HDF3CGF systems; 96 h: SAg system). SRB was performed by staining cells with 0.1% SRB after fixation with 10% TCA and reading wells at 560 nm.Viability and proliferation of PBMC (T cells) was quantified by Alamar Blue reduction for the SAg and BT systems. For PBMC viability (referred to as PBMC Cytotoxicity within the assay endpoint names), cells were plated (75,000/well in a 96-well plate) and then chemical samples added for 1 h before addition of activators, SEB and TSST-1 (20 ng/mL final concentration each). Cells were incubated for 90 h. Then, Alamar Blue (20 uL/well) (Invitrogen, Cat DAL1100) was added for 6 h, and the plates were read with a fluorescence microplate reader at 546/580 nm (excitation/emission). For PBMC proliferation, cells were plated and activated as above but incubated for only 16 h prior to addition of Alamar Blue. Plates were read after 6 h.
With `CCCCCCc1ccc(O)cc1O`, the AC50 (as a rule, the concentration giving half of the maximal activity seen) was 1.38 µM (active). For the compound `CC1(C)C(=O)N(Br)C(=O)N1Br`, the outcome was inactive. On the same count and under the same terms, for `O=C(O)CC(O)C(=O)O` (stereo not given) the value was “inactive”; for `CC(=O)c1ccc2c(c1)[C@H](NC(=O)c1ccc(F)cc1)[C@@H](O)C(C)(C)O2`, “inactive”.

Turning to `CCc1cc(SCc2sc(-c3ccc(C(F)(F)F)cc3)nc2CN2CCN(c3ccc(OC)cc3)CC2)ccc1OCC(=O)O`, the AC50 is 20 µM (active). On to `Nc1cccc(N)c1`, for which the result was inactive. For `CC(C)CCCCCCOC(=O)c1ccc(C(=O)OCCCCCCC(C)C)c(C(=O)OCCCCCCC(C)C)c1`, the outcome was inactive.

On to `Fc1ccccc1[C@@H](F)COC1CCC(Nc2ncnc3[nH]ncc23)CC1` (stereo not given in full), for which the outcome was inactive. For `On1ccccc1=S`, the AC50 is 31.1 µM (active). On to `CCn1nc(Cc2ccccc2)cc1C1CCN(C[C@H]2C[C@H](N(C)[C@@H](C(=O)O)C(C)C)C[C@@H]2c2cccc(F)c2)CC1`, for which the result was inactive. Take `Clc1nc(Cl)c(Cl)c(Cl)c1Cl`: the AC50 was 15.1 µM (active). As for `CC(C)=CCCC(C)CCO` (stereo not given), the outcome was inactive. Still for that read-out and setting: under `CC(=O)OCCC(C)C` stands “inactive”; under `Nc1nc2ncc(CNc3ccc(C(=O)N[C@@H](CCC(=O)O)C(=O)O)cc3)nc2c(=O)[nH]1`, “inactive”. On the same count and under the same terms, under `CC(C)=CCCC(C)=CC=O` stands “inactive”; under `CC/C(=C\C(=N/O)C(N)=O)C(C)[N+](=O)[O-]` (stereo not given), “inactive”; under `O=C1CCCCCN1`, “inactive”. Still for that read-out and setting: for `COC(=O)c1ccccc1O` the value was “inactive”. With `O=C(O)c1cccc(N(Cc2cccnc2)c2ccc(OC(F)F)c(OC(F)F)c2)c1`, the AC50 was 12.2 µM (active). As to `CC(C)=CCC/C(C)=C\CO`, the outcome was inactive.

On to `O=c1n(CC2CO2)c(=O)n(CC2CO2)c(=O)n1CC1CO1` (stereo not given), for which the result was inactive. `CN(C)c1ccc(N=NS(=O)(=O)O)cc1`: the result was inactive. Same read-out and setting: under `CNS(=O)(=O)c1cc(C(=O)N2CCC(CCN3C4CCC3CC(n3c(C)nc5ccccc53)C4)(c3cccc(F)c3)CC2)c(Cl)cc1F` (stereo not given) stands “inactive”; under `COc1ccc(/C=C/S(=O)(=O)NC(=O)c2ccc(C)cc2Cl)cc1`, “inactive”; under `CCCCCCCCCCCCc1ccccc1`, “inactive”. As to `CCCCC(CC)COC(=O)c1ccc(C(=O)OCC(CC)CCCC)cc1` (stereo not given), the outcome was inactive. As for `COCCOCCOCCOC`, the result was inactive. With `CCN(C(=O)c1cc(C)cc(OC[C@H](C)Nc2ccncc2)c1)C(C)C`, the result was inactive.

Take `O=C(O)c1cc(N=Nc2ccc(S(=O)(=O)Nc3ccccn3)cc2)ccc1O`: the result was inactive.

For the compound `CCC(C)(C)C(=O)O[C@H]1C[C@@H](C)C=C2C=C[C@H](C)[C@H](CC[C@@H]3C[C@@H](O)CC(=O)O3)[C@H]21`, the outcome was inactive. For `CCCN(C1CCN(C(=O)C2CCNCC2)CC1)[C@@H]1CCc2ccc(OC)cc2C1`, the result was inactive. Take `COCCOc1cc2cc(C(=O)NC3CCN(C(C)C)CC3)n(CC(=O)Nc3ccc(Cl)cn3)c2cn1`: the outcome was inactive.

As to `CCCCCCCCCCCCCCCO`, the outcome was inactive. As for `COc1cccc(-c2ccc(/C=C\CN3CCCCCC3)cc2Cl)c1`, the outcome was inactive.

On to `Cn1c(=O)c2c(ncn2C)n(C)c1=O`, for which the outcome was inactive.

As to `C[C@](N)(Cc1ccc(O)c(O)c1)C(=O)O`, the result was inactive. Same read-out and setting: under `CCCC(=O)OCC` stands “inactive”; under `CCCCC(CC)COC(=O)CCCCCCCCC(=O)OCC(CC)CCCC` (stereo not given), “inactive”. With `Cc1ccc(C)c(O)c1`, the AC50 is 9.83 µM (active).

As to `CCOC(=O)COc1ccc2c(c1)CC(NCC(O)c1cccc(Cl)c1)CC2` (stereo not given), the AC50 is 27.6 µM (active).
